Compound activity as filed in PubChem.
Mtb BioA inh – inhibitors of Mycobacterium tuberculosis BioA enzyme. 360,000 tested, 0.096% active. purified M. tuberculosis BioA enzyme, plate reader. inhibition, % at 9.99 µM; in the data active = inhibition above about 40%
3CLpro inhibitor – SARS-CoV 3CLpro protease inhibition; recombinant SARS-CoV 3CLpro, quenched FRET peptide cleavage; inhibition, % at 6 µM; 290,000 tested, 0.14% active; AID 1706; in the data active = inhibition above about 12%
FadD28 FP inh – blocks FadD28 binding to the bisubstrate probe; AID 588549; fluorescence polarization; inhibition, % at 12.5 µM; 360,000 tested, 0.22% active; in the data active = inhibition above about 8.5%, passing the limit was not always enough
GDH-TPI inh – GDH-TPI coupled enzyme inhibition counter-screen; GDH-TPI coupled enzyme counterscreen, NADH absorbance; inhibition, % at 4.8 µM; 360,000 tested, 1.2% active; in the data active = inhibition above about 30%;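 also: 0% = DMSO wells and 100% = wells lacking the enzyme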
Mtb FBA inh – inhibits M. tuberculosis FBA enzyme; P9WQA3; purified M. tuberculosis FBA, fluorescence read-out; inhibition, % at 1 µM; 360,000 tested, 2.3% active; in the data active = inhibition above about 27%;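 also: 0% = vehicle and 100% = reference inhibitor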
Target sequence (P9WQA3 whole entry, looked up): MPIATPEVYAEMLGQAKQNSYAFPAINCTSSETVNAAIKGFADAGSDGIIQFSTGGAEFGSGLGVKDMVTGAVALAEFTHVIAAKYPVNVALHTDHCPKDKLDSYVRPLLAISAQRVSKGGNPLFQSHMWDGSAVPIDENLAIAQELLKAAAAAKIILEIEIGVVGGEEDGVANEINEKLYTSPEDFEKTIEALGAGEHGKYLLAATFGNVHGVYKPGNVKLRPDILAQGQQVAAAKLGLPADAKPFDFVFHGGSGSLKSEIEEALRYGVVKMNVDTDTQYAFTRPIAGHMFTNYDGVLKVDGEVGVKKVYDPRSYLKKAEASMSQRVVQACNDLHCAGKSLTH
* = called active by the depositor; / = not tested or not shown; + = active, no number; ! = not confirmed by another sample. Hits are enriched below; roughly 3.1% of the tested compounds scored in any of these assays.

SMILES | Mtb BioA inh | 3CLpro inhibitor | FadD28 FP inh | GDH-TPI inh | Mtb FBA inh
COc1ccccc1CNC(=O)C[C@H]1CC[C@@H]2[C@H](COC[C@H](O)CN2C(=O)Nc2ccc(Cl)cc2)O1 | 3 | / | / | / | /
CSc1ccc(NC(=O)Nc2ccc(C(=O)NCC(=O)O)cc2)cc1 | / | 1 | 11* | 7 | -1
Cn1cnc(S(=O)(=O)N2C[C@@H](O)COC[C@@H]3O[C@@H](CC(=O)NCc4cc(F)cc(F)c4)CC[C@H]32)c1 | 0 | / | / | / | /
CCn1c(=N)c(C(N)=O)cc2c(=O)n3cccc(C)c3nc21 | / | 1 | / | / | /
Cc1ccc(N(CC(=O)Nc2ccc(-c3nc4ccc(C)cc4s3)cc2)S(C)(=O)=O)cc1 | -2 | -7 | -6 | 38* | 18
CCOC(=O)C1=C(CN2CCN(C(=O)c3ccco3)CC2)NC(=O)NC1c1ccc(OC(C)C)cc1 (stereo not given) | 44* | 2 | -1 | 4 | -2
Cc1ccc(C)c(C(=O)OCC(=O)NC(=O)NCc2ccccc2)c1 | 0 | / | 0 | 3 | 0
COc1cc(/C=C(\C#N)C(N)=O)ccc1OCc1c(C)no[n+]1[O-] | 4 | 3 | -5 | 31* | 0
CCCNC(=O)N(C)C[C@H]1Oc2ncc(Br)cc2C(=O)N([C@@H](C)CO)C[C@@H]1C | -1 | / | / | / | /
O=C(NCC1CCCO1)c1cc(-c2ccco2)nc2ccccc12 (stereo not given) | -2 | -2 | -3 | 28 | 183*
O=C(NCC[C@@H]1CC[C@@H](NC(=O)Nc2cc(F)ccc2F)[C@@H](CO)O1)Nc1ccc(Cl)cc1 | 0 | / | / | / | /
Cc1ccc(S(=O)(=O)N2CC[C@@H]3[C@@H](CO)Nc4ccc(-c5cccc(C(=O)N(C)C)c5)cc4[C@@H]32)cc1 | 33 | / | / | / | /
COc1ccccc1-c1cc(C(F)(F)F)nc(N2CCN(c3ccccc3)CC2)n1 | -2 | -2 | 0 | -1 | 28*
CC1(C)Cc2nc3oc4c(NCCCN5CCOCC5)ncnc4c3cc2CO1 | 0 | 3 | -2 | 9 | 13
S=c1[nH]cnc2sc(-c3ccccc3)cc12 | / | 3 | -1 | 52* | -3
O=C(Nc1ccc([N+](=O)[O-])cc1)C1C(c2ccccc2)=C1c1ccccc1 | / | 5 | 0 | 33* | 3
O=C(N/N=C/c1cn(Cc2cccc(F)c2)c2ccccc12)c1cc(O)cc(O)c1 | 0 | -1 | 17* | 25 | 1
COc1cc(/C=N/NC2=NS(=O)(=O)c3ccccc32)cc(OC)c1OC | -1 | -3 | -4 | 12 | -3
O=C(CCN1CCCCC1)N[C@@H]1CC[C@H](CCn2cc(-c3ccccc3)nn2)O[C@H]1CO | 1 | / | / | / | /
O=C(Nc1sccc1C(=O)NCc1ccco1)c1cccnc1 | / | -5 | -1 | 32* | 1
Cc1cccn2c(=O)c3cc(C(=O)NC(C)c4ccccc4)c(=N)n(CCCn4ccnc4)c3nc12 (stereo not given) | / | -4 | -5 | 0 | 161*
O=C(C[C@@H]1CC[C@@H](NC(=O)Nc2ccc3c(c2)OCO3)[C@H](CO)O1)NCc1ccccc1 | 0 | / | / | / | /
CC(=O)Nc1ccc(NC(=O)C(C)OC(=O)c2ccc(S(=O)(=O)N3CCCCC3)cc2)cc1 (stereo not given) | -2 | / | -3 | 8 | 1
COc1ccc(/C=N/NC(=O)c2cccc(NC(=O)c3ccccc3Cl)c2)c(OC)c1 | / | 2 | -2 | 31* | 2
Cc1noc(C)c1NC(=O)Nc1cccc2c1O[C@@H](CN(C)C(=O)NC1CCCCC1)[C@@H](C)CN([C@@H](C)CO)C2=O | -1 | / | / | / | /
SMILES | Mtb BioA inh | 3CLpro inhibitor | FadD28 FP inh | GDH-TPI inh | Mtb FBA inh
CCCNC(=O)N(C)C[C@H]1Oc2ncc(-c3ccccc3)cc2C(=O)N([C@@H](C)CO)C[C@@H]1C | -1 | / | / | / | /
O=S(=O)(N[C@@H]1CCCN(Cc2ccc(OCCO)cc2)C1)c1cc(C(F)(F)F)ccc1Cl | 1 | / | / | / | /
C=CCN(c1ccccc1)S(=O)(=O)c1cccc(C(=O)Oc2ccc3c(C)cc(=O)oc3c2)c1 | / | 9 | -3 | -4 | +
COc1cccc(/C=N/NC(=O)c2[nH]c(C)c(C(=O)N/N=C/c3cccc(OC)c3O)c2C)c1O | / | 1 | -1 | 43* | 1
CN(C(=O)COC(=O)c1ccccc1NCc1ccco1)c1c(N)n(Cc2ccccc2)c(=O)[nH]c1=O | / | / | -1 | 2 | 115*
CN(C)C(=O)C[C@@H]1C[C@@H]2c3cc(NC(=O)NC4CCCC4)ccc3O[C@@H]2[C@H](CO)O1 | 0 | / | / | / | /
Cn1c(CCCNC(=O)c2ccccc2)nc2ccccc21 | 1 | -2 | 0 | 6 | 1
COc1ccc(-c2[nH]ncc2CN(Cc2nccn2C)C(C)C)c(F)c1 | 1 | 4 | 1 | 4 | -1
COc1cc2ccccc2cc1C(=O)O | -1 | 0 | -1 | 5 | 7
C[C@@H]1CN([C@H](C)CO)C(=O)c2cc(-c3cccnc3)cnc2O[C@@H]1CN(C)C(=O)C1CCCCC1 | 0 | / | / | / | /
COC(=O)C[C@H]1CC[C@@H]2[C@@H](COc3ccc(NC(=O)c4ccc(F)cc4)cc3C(=O)N2C)O1 | 2 | / | / | / | /
C[C@@H]1CN([C@H](C)CO)C(=O)c2cc(NC(=O)Nc3ccc(F)cc3)ccc2O[C@H]1CN(C)Cc1ccccc1 | -4 | / | / | / | /
O=C(C[C@@H]1C=C[C@@H](NC(=O)CC2CC2)[C@@H](CO)O1)NCc1ccc(-c2ccccc2)cc1 | 3 | / | / | / | /
CCOc1cc(/C=C2\C(=O)N(c3nc(-c4ccc(Br)cc4)cs3)N=C2c2ccccc2)ccc1O | -1 | 5 | 27* | 31* | 1
CCOc1ccc(/C=N/Nc2cc(N3CCOCC3)nc(C)n2)c(O)c1 | 0 | -4 | 0 | 34* | 5
CCc1cc2c3c(c(=O)oc2cc1O)CCCC3 | 1 | 3 | -3 | 13 | +
N#Cc1ccc(-c2ccc([C@H]3[C@@H](CO)N4CCCCN(S(=O)(=O)c5ccccc5)C[C@@H]34)cc2)cc1 | -7 | / | / | / | /
CCc1cc(C(=O)Cc2cnn(-c3ccccc3)c2)c(O)cc1O | 0 | 1 | 1 | 50* | 0
CSC1=NSC2=NC(=O)/C(=C/c3coc4ccc(O)cc4c3=O)C(=N)N12 | / | 1 | 12* | 7 | 13
O=C(N=Nc1c(O)[nH]c2ccc(Br)cc12)c1ccco1 | 0 | / | -3 | 39* | -3
Cc1noc(C)c1NC(=O)N(C)C[C@H]1Oc2ccc(NC(=O)Nc3ccccc3)cc2CC(=O)N([C@@H](C)CO)C[C@H]1C | 0 | / | / | / | /
CCOC(=O)c1cc2c(=O)n3ccccc3nc2n(Cc2ccc(Cl)cc2)c1=N | / | / | -1 | 5 | 20
COc1ccc(-c2cc3c(=O)n(CC(=O)Nc4ccc(Cl)cc4)nc(C)n3n2)cc1 | -1 | -1 | -3 | 4 | 2
O=[N+]([O-])c1cc(/C=N\Nc2nc(-c3ccccc3)cs2)ccc1O | / | 6 | 3 | 34* | -3
COc1cc(OC)c2c(=O)c(OC)c(-c3ccc(OC)c(OC)c3)oc2c1 | -1 | -6 | -3 | 22 | 103*
CN(C)C(=O)[C@H]1[C@H](CO)[C@H]2Cn3c(ccc(-c4cccc(F)c4)c3=O)[C@@H]1N2CCc1ccccc1 | 2 | / | / | / | /
Cc1ccc(NC(=O)CN2C(=O)S/C(=C\c3ccc(-c4cccc(C(=O)O)c4C)o3)C2=O)cc1C | / | 3 | 12* | 14 | 0
CCOC(=O)C(/C=C(\C#N)C(=O)OCC)=C(/N)N1CCN(c2ccc(Cl)cc2)CC1 | 1 | 1 | 0 | 59* | -1
O=C(NN=Cc1ccc(O)cc1)C(=O)NN=Cc1ccc(O)cc1 | -2 | / | -8 | 68* | -7
COc1ccc(-c2cc(C(F)F)n3ncc(C(=O)N4CCN(C(=O)c5ccco5)CC4)c3n2)cc1 | 2 | -1 | -3 | 22 | 25
